Screening data: PubChem BioAssay, National Center for Advancing Translational Sciences (NCATS)
Sampled rows, rich in hits. Any-hit rate of the full collection: about 6.5%.
HCMV antiviral: human cytomegalovirus inhibition; AID 1259415; activity change, negative = inhibition, % at 57.5 µM; 4.5% of 410,000 active; HFF cells, HCMV-luciferase reporter, 72 h; hits give low values; in the data active means activity change below about -60%; inconclusive means no clear call, values can overlap the other calls; inactive means above about -39%
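Screen run at 2 compound doses on HFFs infected with reporter HCMV, MOI 1 PFU/cell. Luciferase activity from cell lysates at 72 h post infection gave inhibition relative to buffer-only and Salinomycin wells.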
FMDV antiviral: foot and mouth disease virus antiviral activity; FMDV antiviral cell-based qHTS; Potency, µM (series often up to 57.9 µM), without a hit: at the highest dose activity change, negative = inhibition, hits mostly inhibitors; 1.2% of 410,000 active; calls by dose curve; tested in HEK293T cells; further: read-out not given here; potency means the concentration at half of the fitted maximal effect; nearly all actives have a fitted effect of over 45% in size
Marburg entry inh: blocks Marburg virus binding to or entry into cells; Marburg virus pseudotyped entry inhibition, cell reporter; 1.8% of 300,000 active; Potency, µM (highest dose often 37.8 µM), for the others: top-dose activity change, negative = inhibition, usual class: inhibitors; calls by dose curve; tested in HEK293 cells; further: potency means the concentration at half of the fitted maximal effect
Lassa entry inh: inhibitors of Lassa virus binding or cell entry; Lassa virus pseudotype entry inhibition, cell reporter; Potency, µM (series often up to 37.9 µM), for inactives: top-dose activity change, negative = inhibition, usual class: inhibitors; 1.2% of 300,000 active; AID 540256; calls by dose curve; tested in HEK293 cells; further: potency means the concentration at half of the fitted maximal effect; nearly all actives have a fitted effect of over 50% in size
Vaccinia mCherry: vaccinia inhibition (mCherry reporter). Vaccinia virus mCherry reporter infection, fluorescence. Potency, µM (highest dose often 36.5 µM), for inactives: at the top dose activity change, negative = inhibition, actives largely listed as inhibitors. 0.63% of 310,000 active. AID 720579; calls by dose curve; tested in A549 cells; further: potency means the concentration at half of the fitted maximal effect; nearly all actives have a fitted effect of over 35% in size
Vaccinia Venus: vaccinia inhibition (Venus reporter); Potency, µM (titrated, usually from 36.5 µM), without a hit: at the top dose activity change, negative = inhibition, hits mostly inhibitors; AID 720580; Vaccinia virus Venus reporter expression, fluorescence; 0.46% of 330,000 active; calls by dose curve; tested in A549 cells; further: potency means the concentration at half of the fitted maximal effect; nearly all actives have a fitted effect of over 30% in size
* hit, by the source's call; i = inactive; ? = inconclusive; nt = not tested or not shown; + = active, no number; ! = not confirmed by another sample; [ ] = another dose, or the depositor's remark. On the % scale 0 is the no-effect control and ±100 the full control effect.

SMILES | HCMV antiviral | FMDV antiviral | Marburg entry inh | Lassa entry inh | Vaccinia mCherry | Vaccinia Venus
CN(C)C(=O)COc1ccccc1C(=O)OCC(=O)N(CCC#N)c1ccccc1 | nt | nt | nt | nt | -7% | -15%
CCSc1n[nH]c(=O)n1C | 30 | nt | nt | nt | nt | nt
COc1ccc(C(=O)NN(C)c2nc(C(F)(F)F)nc3ccccc23)cc1 | -99* | -14% | ? | ? | i | ?
O=[N+]([O-])c1ccc(NN=Cc2ccccc2O)nc1 | -98* | 65% | ? | ? | ? | ?
Cc1cc2nn(-c3ccc(F)cc3)nc2cc1NC(=O)c1cccc([N+](=O)[O-])c1C | 41 | 18% | ? | 3%[46.1 µM] | 4% | -5%
COc1ccc(-c2nc3cc(C(C)C)ccc3o2)cc1NC(=O)c1ccc(C)c(Cl)c1 | 10 | -12% | ? | 26%[46.1 µM] | -7% | -4%
O=C(CCn1cncn1)NCC1Cc2cc(-c3ccsc3)cc(Cl)c2O1 (stereo unspecified) | nt | 3% | nt | nt | -3% | -13%
Cc1ccc(-c2c(C)n3c4c(=O)n(C)c(=O)n(C)c4nc3n2CCCO)cc1 | -73* | 11µM* | ? | 8.9µM* | -25% | -26%
c1ccc2c(c1)OCc1nccn1-2 | 1 | nt | nt | nt | nt | nt
CCC1(c2ccc(Cl)cc2)NC(=O)N(Cc2ccc(C(=O)OC)cc2)C1=O (stereo unspecified) | ? | ? | 8.9µM* | ? | i | -7%
CN(c1cccc(NC(=O)CN(c2ccc(C34CC5CC(CC(C5)C3)C4)cc2)S(C)(=O)=O)c1)S(C)(=O)=O | nt | nt | 18µM* | 7.3µM* | ? | ?
CC12CCC3C(CCC4(O)CC(O)CCC34C=NO)C1(O)CCC2C1=COC(=O)C1 (stereo unspecified) | -98* | ? | 0.18µM* | 0.25µM* | 32µM* | 0.4µM*
CCC(=O)Nc1cccc(C(=O)/C=C/c2ccccc2)c1 | -104* | 18µM* | ? | 10µM* | nt | -19%
NC(=S)N/N=C1\CC(n2nnnc2-c2ccccc2)C2COC1O2 (stereo unspecified) | -68* | 11% | nt | nt | nt | nt
O=c1c(-c2ccccc2)nc2cnc(N3CCOCC3)nc2n1CCc1ccccc1 | nt | -1% | nt | nt | nt | nt
Cc1ccc(S(=O)(=O)NCC(c2cccnc2)N2CCOCC2)cc1 (stereo unspecified) | -79* | 0% | nt | nt | nt | nt
CC(=O)N1CCN(C(=S)Nc2ccc(SC(F)F)cc2)CC1 | -76* | 81% | 5%[46.1 µM] | nt | -4% | 1%
COC(=O)c1sccc1NC(=O)c1c(F)c(F)c(F)c(F)c1F | ? | 22µM* | ? | ? | i[7.34 µM] | -6%[7.34 µM]
Cc1ccc2c(c1)cc(C(=O)NCc1ccccc1C)n2C | -20 | 12% | ? | ? | 10% | -8%
Cc1ccc(NC(=O)C2CCCN(c3nnc(C)c4c(C)n(-c5ccccc5)nc34)C2)cc1Cl (stereo unspecified) | -7 | -19% | nt | 0%[46.1 µM] | ? | 11µM*
COc1ccc(/C=C/C(=O)c2ccccc2O)cc1CN1CCOCC1 | nt | ? | 11µM* | ? | nt | 3%
Cc1ccc(NCCc2ccc(C)nc2)cc1 | 5 | 29% | 7% | 29% | i[1.46 µM] | -6%
COc1cccc(-c2nnc(NC(=O)CCS(=O)(=O)c3ccc(C)cc3)o2)c1 | 29 | -15% | ? | 4% | 10µM* | ?
Cc1cc(C(=O)CSc2cccc[n+]2[O-])c(C)n1-c1ccc(OC(F)F)cc1 | -73* | 5% | nt | nt | nt | nt
CCn1cc(CNC(=O)c2ccc3nc(Cc4ccc(OC)cc4)oc3c2)cn1 | -65* | -19% | -21%[46.1 µM] | -25%[46.1 µM] | -24% | -24%
SMILES | HCMV antiviral | FMDV antiviral | Marburg entry inh | Lassa entry inh | Vaccinia mCherry | Vaccinia Venus
CC(=O)NC1=C(Nc2ccc(N(C)C)cc2)C(=O)c2ccccc2C1=O | -88* | -12% | ? | 1.6µM* | ? | -8%
CCSc1nnc(NC(=O)CSc2nc3c(c(=O)n2C)SC(C)C3)s1 (stereo unspecified) | -85* | nt | -19% | 14% | -10% | -8%
O=C(OCc1cccc(Cl)c1)c1cc(S(=O)(=O)N2CCCCC2)ccc1N1CCOCC1 | -35 | -27% | 11µM* | ? | -11% | -30%
Cc1ccc(-c2cc3c(N=O)c4ccccc4c-3n[nH]2)cc1 | -94* | -12% | 13%[46.1 µM] | 20% | -7% | 9%
Cc1c(Cl)cccc1NC(=O)CN1C(=O)c2ccccc2Sc2ncccc21 | 8 | -22% | nt | -25%[46.1 µM] | -15% | -5%
CCn1c([N+](=O)[O-])nc2c1c(=O)[nH]c(=O)n2C | -98* | ? | ? | 18µM* | nt | nt
C=CCOC(=O)C(C(=O)CC)C(NC(=O)OC)c1ccc(F)cc1 (stereo unspecified) | nt | nt | -25%[14.2 µM] | nt | nt | nt
CCN1Cc2c(/C=C/c3ccccc3)nc3ccc(OC)cc3c2N(c2cccc(Cl)c2)C1 | -102* | 40µM* | nt | nt | ? | ?
CNc1ncncc1-c1ccccc1C(F)(F)F | nt | -6% | nt | nt | nt | nt
COc1ccccc1C(=O)NC(=O)Nc1ccc(-c2cc(C(F)(F)F)nn2-c2ccccc2)cc1 | -36 | ? | -3%[46.1 µM] | -6%[46.1 µM] | -19% | -21%
Cc1ccc2nc(Nc3nc(C)cc(-c4ccccc4)n3)[nH]c(=O)c2c1 | ? | -10% | ? | ? | -9% | 2%
O=S(=O)(NCc1nc(N2CCCC2)c2cc(Cl)ccc2n1)c1ccccc1OC(F)(F)F | nt | -5% | nt | nt | -14% | -15%
O=C(NCC1CC1)c1ccc2nc(-c3ccoc3)c(-c3ccoc3)nc2c1 | nt | nt | nt | nt | 19% | -14%
Cc1ccc(NS(=O)(=O)c2ccc3[nH]c4c(c3c2)CCCCCC4)cc1Cl | -83* | 0% | nt | -14%[46.1 µM] | -16% | -19%
CCN(CC)C(=O)COc1ccc(-c2nnc(Nc3ccc(OC)c(C(=O)NC)c3)c3ccccc23)cc1 | 29 | -22% | -10%[46.1 µM] | ? | -5%[7.34 µM] | 0%[7.34 µM]
